PubChem BioAssay AID1645860 (Buhrlage Lab, Dana-Farber Cancer Institute and Novartis …, 2021)
About 2,500 (5.3%) of roughly 47,000 compounds were called active. The entries come from a sample that favours actives as a whole. A number with no mark means an inactive call. No stated cut-off is given here; in the data, active means inhibition above about 30%; inactive means the rest.

biological target: Ubiquitin carboxyl-terminal hydrolase 30 (Homo sapiens) (UniProt Q70CQ3); experiment: blocks human USP30 ubiquitin-rhodamine cleavage (AID 1645860); details: purified USP30, Ub-rhodamine cleavage fluorescence; at 25 µM; hits give high values
Sequence (Q70CQ3 whole entry, looked up): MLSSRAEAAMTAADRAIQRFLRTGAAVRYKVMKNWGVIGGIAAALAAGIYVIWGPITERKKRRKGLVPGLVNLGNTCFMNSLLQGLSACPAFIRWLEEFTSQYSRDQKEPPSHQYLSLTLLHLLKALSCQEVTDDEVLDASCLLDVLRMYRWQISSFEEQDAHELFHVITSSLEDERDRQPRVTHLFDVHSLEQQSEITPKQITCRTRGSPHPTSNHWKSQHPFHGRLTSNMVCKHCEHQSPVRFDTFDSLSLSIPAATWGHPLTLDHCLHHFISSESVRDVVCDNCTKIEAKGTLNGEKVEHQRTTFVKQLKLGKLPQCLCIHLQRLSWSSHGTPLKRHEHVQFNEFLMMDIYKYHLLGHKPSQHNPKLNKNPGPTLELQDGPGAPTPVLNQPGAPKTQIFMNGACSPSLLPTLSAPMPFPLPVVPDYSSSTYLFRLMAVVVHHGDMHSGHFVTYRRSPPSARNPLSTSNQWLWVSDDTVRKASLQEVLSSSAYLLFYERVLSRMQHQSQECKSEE

Row | SMILES | inhibition
1 | COc1ccc2c(Sc3ccccc3)c(C(=O)NCc3ccc4c(c3)OCO4)[nH]c2c1 | 7.37%
2 | O=C(COc1ccc2oc3c(c2c1)CCCC3)Nc1ccccn1 | 48.3% (active)
3 | CC1CCCN(c2ccc(-c3nc(-c4cccnc4)no3)cc2[N+](=O)[O-])C1 (stereo unspecified) | -2.58%
4 | CNC(=O)c1sc2nccnc2c1C1CCN(C(=O)c2cccc(F)c2)CC1 | 13.3%
5 | Cc1cc(C)n(-c2ccc(C(=O)Nc3ccccc3C(C)C)nn2)n1 | 34.9% (active)
6 | CC1(C)OC(=O)[C@@]2(C)N[C@]1(C)C[C@@H]2C(=O)Nc1ccc(O)cc1 | -11.1%
7 | Cc1sc2nc(C3CC3)n(C3CCN(C(=O)C(C)C)CC3)c(=O)c2c1C | 18.3%
8 | COc1cccc(NC(=O)CSc2nc(-c3ccco3)nc3cc(=O)[nH]n23)c1 | -50.3%
9 | O=C(Nc1ccccc1F)Nc1nnc2cccc(Cl)n12 | -21.8%
10 | CSCc1c(C)noc1-c1cc(C)on1 | 8.31%
11 | Cn1cc(-c2cnc3n2CCC32CCN(S(=O)(=O)c3cccc(F)c3)CC2)cn1 | -1.9%
12 | O=C(Nc1ccc2cn[nH]c2c1)c1cnn(-c2ccccc2)n1 | -23.9%
13 | COc1ccc(NS(=O)(=O)c2cc(NC(=O)CC(=O)c3ccc([N+](=O)[O-])cc3)ccc2C)cc1 | 29.7%
14 | Cc1nn(-c2ccccc2)c(C)c1S(=O)(=O)N1CCN(c2ccccn2)CC1 | -17.2%
15 | COc1cccc(O[C@@H]2C[C@@H](NC(=O)C3CCOCC3)[C@H](O)[C@H]2O)c1 | 7.84%
16 | Fc1cc(F)cc(CNc2cc(-n3ccnc3)ncn2)c1 | 0.587%
17 | CSc1ccccc1NC(=O)c1ccc(N2CCCC2)nn1 | 77.3% (active)
18 | CCOC(=O)N1CCC(NC(=O)CCc2ccccc2)CC1 | 11.3%
19 | Cc1ccc(C)c(N2CCN(c3nc4ccc(Cl)cc4nc3-n3nc(C)cc3C)CC2)c1 | -8.16%

Row | SMILES | inhibition
20 | O=C(CSc1ccc2nnc(-c3ccccc3)n2n1)N1CCCc2ccccc21 | 51.5% (active)
21 | O=C(Cn1cccc(-c2nc(-c3ccccc3)no2)c1=O)Nc1ccccc1F | -12.8%
22 | CNC(=O)N1CCC(n2c(C)nc(C(=O)Nc3cccc(OC)c3)c2C)CC1 | 2.54%
23 | COc1cccc(-c2ocnc2C(=O)NCc2ccc(OC)c(OC)c2)c1 | -25.4%
24 | O=C(NCCc1ccccc1)c1ccc2c(=O)nc3c(-c4ccccc4F)n[nH]n3c2c1 | -10.3%
25 | COc1cccc(NC(=O)c2nnn(Cc3nc(-c4cccc(C)c4)oc3C)c2N)c1 | -2.05%
26 | CCN(CC)S(=O)(=O)c1ccc(C(=O)Nc2sc(C)c(C)c2C(N)=O)cc1 | 36.2% (active)
27 | Cc1nn(-c2ccc(F)cc2)c2c1C(C(=O)c1cc3ccccc3o1)CC(=O)N2 (stereo unspecified) | -18.2%
28 | CC(=O)Nc1ccc(S(=O)(=O)NCc2ccc(C(=O)NCc3ccc(C)cc3)cc2)cc1 | -1.25%
29 | CC(C)N(C(=O)CSc1nc2ccc([N+](=O)[O-])cc2s1)C(C)C | -147%
30 | Cc1c(Cl)cccc1NC(=O)C[n+]1cc(-c2ccc(Cl)cc2)n2c1CCC2 | 27.5%
31 | COC(=O)c1ccccc1NC(=O)Cn1cc(S(=O)(=O)Cc2ccc(C)cc2)c2ccccc21 | -13.4%
32 | COc1ccc2ccccc2c1S(=O)N1CCN(c2ccccc2F)CC1 (stereo unspecified) | 1.36%
33 | COc1cccc(-c2cc3c(=O)n(Cc4nc(-c5ccccc5C)no4)ccn3n2)c1 | -2.78%
34 | CN1[C@@H](CCC(=O)N2CCc3ccccc32)CNC(=O)[C@@H]2[C@H]1CCN2Cc1ncc[nH]1 | -9.99%
35 | CCc1nc(-c2ccc(-n3cc(C(=O)NCc4nc5ccc(C)cc5[nH]4)c(C)n3)cc2)no1 | 8.95%
36 | Cc1cccc(-c2cnc(C(O)c3ccc4c(c3)OCO4)[nH]2)c1 (stereo unspecified) | -30.9%
37 | Cc1nnc(OCC(=O)Nc2ccc(OC(F)(F)F)cc2)c2ccccc12 | 64.8% (active)
38 | O=C(Nc1nnc(-c2cccs2)o1)C1CCCCC1 | 10.9%

Row | SMILES | inhibition
39 | CCCC(=O)Nc1nc2ccc(CCC(=O)NCc3ccc(F)cc3)cc2s1 | -10.2%
40 | NC(=Nc1cccnc1)c1ccc2ccccc2n1 | 4.02%
41 | Cc1ccc(CNC(=O)CC(c2ccccc2)c2ccccc2)cc1 | 34.5% (active)
42 | CC(=O)Nc1ccc(S(=O)(=O)N2CCC(CC(=O)NC(C)c3ccccc3)CC2)cc1 (stereo unspecified) | 31.5% (active)
43 | COc1ccc(C2c3c(oc4ccccc4c3=O)C(=O)N2c2cc(C)on2)cc1 (stereo unspecified) | 23.7%
44 | O=C(Cn1cnc2ccccc21)N1CCCc2ccccc21 | -7.37%
45 | CC1(C)Cc2c(c(-c3ccco3)nc3sc4c(SCCCc5ccccc5)ncnc4c23)CO1 | 11.9%
46 | O=C(Cc1cccc2ccccc12)Nc1nc2ccc(F)cc2s1 | 53.9% (active)
47 | Cc1ccc(Nc2nc(NCC(=O)Nc3cc(C)ccc3C)nc(Nc3ccc(C)cc3)n2)cc1 | -44%
48 | CSc1cccc(NC(=O)COc2ccc(C(=O)c3ccccc3)cc2)c1 | -4.48%
49 | CC(=O)CCCSc1ncnc2c1sc1nc(N3CCOCC3)c3c(c12)CC(C)(C)OC3 | 36.7% (active)
50 | O=C(Cc1ccccc1)N1CCN(c2ccc(N3CCCC3)nn2)CC1 | -15.8%
51 | COCCN1C(=O)CCc2cc(NS(=O)(=O)c3cc(C)cc(C)c3)ccc21 | -16.1%
52 | Cc1cc(NC2CCCCC2)n2ncc(-c3ccccc3Cl)c2n1 | -16.5%
53 | C[C@]12C(=O)N(c3cccc(C(=O)NCCN4CCOCC4)c3)C(=O)N1CCc1c2[nH]c2ccccc12 | 12.9%
54 | COc1ccc(C(=O)NCC(=O)Nc2nc3ccccc3[nH]2)c(C)c1 | 9.21%
55 | COc1ccc(NC(=O)c2sc(N3CCOCC3)nc2-c2ccccc2)c(OC)c1 | 48.1% (active)
56 | Cc1ccc(-c2noc(-c3cccc(OCC(=O)N(C)C)c3)n2)cc1 | 53.1% (active)
